From PubChem
S2 tox: cell viability loss in ATXN counter-screen. S2 cells (HEK-293 line with an ATXN2-luciferase reporter) viability, CellTiter-Fluor protease fluorescence, 24 h. Potency, µM (titrated, usually from 56.7 µM), hits mostly cytotoxic. 0.49% of 400,000 active. AID 651635; also: nearly all actives have a fitted effect of over 40% in size
TGFb SMAD3 inh: blocks TGF-b signaling | HepG2 CAGA-GFP TGF-b/SMAD3 reporter, GFP fluorescence, 18 h; TGF-beta stimulated, 500 pg/mL final | Potency, µM (series often up to 46.1 µM), inactives show at the top dose activity, negative = inhibition, hits mostly inhibitors | 1.2% of 410,000 active | AID 588855; also: % is scaled to controls: 0 for no effect and ±100 for the full control effect; nearly all actives have a fitted effect of over 65% in size
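Cell-based qHTS in HEPG2 carrying a CAGA-GFP Smad reporter; compounds added before 500 pg/mL final TGF-beta, 18 h incubation at 37 degrees C, GFP fluorescence quantified per cell by imaging cytometry.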
HT1080 IDH1KD tx: toxicity to HT-1080 IDH1 knockdown cells (counter line); Potency, µM (series often up to 46.1 µM), for the others: at the highest dose activity, negative = toxicity, usual class: cytotoxic; 2% of 360,000 active; HT-1080 IDH1 knockdown viability, ATP luminescence, 48 h;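 also: 0% = DMSO wells and -100% = cell-free medium wells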
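IDH1KD HT-1080 cells, 750/well, RPMI + 5% FBS; compound pinned after 2 h settling; 48 h, 37 °C; CellTiter-Glo luminescence; % activity normalised to DMSO and no-cell wells; curves fitted, classed by r2 and efficacy.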
ATXN2 expr inh: reduces ATXN2 reporter expression in HEK-293 cells; Potency, µM (series often up to 57 µM), inactives show top-dose activity change, negative = inhibition, hits mostly inhibitors; HEK-293 ATXN2-luciferase reporter, luminescence, 24 h; 0.72% of 360,000 active; also: % is scaled to controls: 0 for no effect and ±100 for the full control effect; nearly all actives have a fitted effect of over 55% in size
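ATXN2-luciferase reporter cells (luciferase flanked by upstream and downstream ATXN2 gene portions) were treated 24 h at 37 °C with compounds at up to 57 uM. SteadyGlo luminescence gave expression; GF-AFC fluorescence gave viability.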
HT1080-NT tox: kills 2HG-producing HT-1080-NT fibrosarcoma cells; HT-1080-NT fibrosarcoma viability, CellTiter-Glo ATP luminescence, 48 h; Potency, µM (series often up to 46.1 µM), for the others: at the highest dose activity, negative = less viability, usual class: cytotoxic; 1.6% of 360,000 active;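 also: NT is the 2HG producing partner of a matched IDH1 knockdown line; 0% = DMSO-treated cells and -100% = media-only wells without cells; nearly all actives have a fitted effect of over 55% in size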
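Viability of the 2HG-overproducing fibrosarcoma line after 48 hours of compound exposure at 37 degrees C was determined by luminescence with CellTiter-Glo, and concentration-effect curves were then fitted and categorized.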
HepG2 tox: kills HepG2 cells in TGF-b inhibitor counter-screen; HepG2 CAGA-GFP viability, ATP luminescence, 18 h; Potency, µM (series often up to 46.1 µM), without a hit: top-dose activity change, negative = cytotoxicity, usual class: cytotoxic; 0.76% of 410,000 active
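HepG2 CAGA-GFP cells (1000/well, DMEM with 1% FBS) received compound, then TGF-beta at 500 pg/mL final, and were incubated 18 hours at 37 degrees C. Viability was read by CellTiter-Glo luminescence. Media-only wells were set as complete cell-killing and DMSO as no toxicity.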
Numbers without * were called inactive; i = inactive; u = inconclusive; x = no result given; ! = repeats disagree; [ ] = another dose, or the depositor's remark. The list is not random: actives were taken first. Their share in the collection is about 3.9%. Calls follow the shape of the dose curve; as a rule, active = well fitted curve in the direction sought with a large enough effect; inconclusive = small, poorly fitted or top-dose-only effect, or another doubt; inactive = no such curve, though single readings can be large; an effect the other way counts as inactive or inconclusive. Potency is read from the fitted curve at half-maximal effect.

SMILES	S2 tox	TGFb SMAD3 inh	HT1080 IDH1KD tx	ATXN2 expr inh	HT1080-NT tox	HepG2 tox
O=C(CCC(=O)NNC(=O)Nc1cccc(Cl)c1)NCc1ccccc1	i	11%	-3%	-10%	-15%	-31%
O=C(c1ccc2c(c1)N(Cc1ccccc1F)C(=O)c1ccccc1S2=O)N1CCN(c2ccccc2)CC1 (stereo unspecified)	i	-34%	x	3%	x	-15%
O=C(NCCN1CCOCC1)c1ccc(Cl)c(S(=O)(=O)N2CCCC2)c1	i	-16%	-1%	-13%	0%	-7%
Cc1onc(-c2ccccc2Cl)c1C(=O)c1ccccc1	i	4%	10%	-2%	6%	17%
O=C1c2[nH]nc(-c3ccccc3O)c2C(c2ccc(Cl)cc2)N1Cc1ccco1 (stereo unspecified)	x	u	x	x	x	16µM*
Cc1cccc(/C=N/NC(=O)c2cc(Br)ccc2OCc2ccccc2)n1	i	u	18µM*	-27%	u	-68%
Cc1oc(-c2ccccc2F)nc1Cn1c(SCc2ccccc2F)nc2ccncc21	u	u	x	u	x	-35%
Cc1ccc2c(=O)n3c(nc2c1)C(Cc1ccccc1)NC(=O)c1cc2ccccc2cc1-3 (stereo unspecified)	u	-12%	5.8µM*	u	6.5µM*	-3%
O=C1C(Cl)=C(Nc2ccc(O)cc2)C(=O)c2ccccc21	16µM*	u	16µM*	16µM*	6.5µM*	5.6µM*
CCC(=NCCc1c(C)[nH]c2ccc(C)cc12)C1=C(O)CC(c2ccccc2)CC1=O (stereo unspecified)	i	u	1.3µM*	-14%	u	-15%
O=C(NC(c1ccc2ccccc2n1)c1cccs1)C1CCN(Cc2cccc(C(F)(F)F)c2)CC1 (stereo unspecified)	u	u	16µM*	0%	u	-33%
CCCCCCCCn1c2c(c(=N)c3ccccc31)CCC2	u	u	9.2µM*	7.5µM*	23µM*	-22%
C/C(=N\NC(=O)c1cc(-c2cccnc2)nc2ccccc12)c1ccc(O)cc1O	u	-9%	u	4µM*	u	-20%
CS(=O)(=O)Nc1ccc(OCc2ccccc2)cc1	i	-2%	-8%	41%	-2%	-3%
CC(C)(c1ccccc1)c1ccc(OCC(O)CN2CCCC2)cc1 (stereo unspecified)	i	-13%	u	-16%	u	-29%
Cc1ccccc1NC(=O)c1nc(S(=O)(=O)Cc2ccccc2F)ncc1Cl	x	4.5µM*	x	x	x	5.6µM*
COc1cc2ccccc2cc1C(=O)N/N=C/c1ccc2c(c1)OCO2	u	u	u	-15%	u	1%
CC(=O)NS(=O)(=O)c1ccc(NC(=O)/C=C/c2cn(-c3ccccc3)nc2-c2ccccc2)cc1	i	2%	8%	5%	1%	3%
CC(=O)N(C)C1=C(N2CCOCC2)C(=O)c2ccccc2C1=O	3.5µM*	1.6µM*	0.89µM*	1.4µM*	1.6µM*	0.56µM*
O=C(Nc1cccs1)Nc1ccc(F)cc1F	i	-21%	2%	6%	9%	-33%
CCOC(=O)c1cc(C)n(CC2CCC(C(=O)Nc3cc(OC)cc(OC)c3)CC2)c1C (stereo unspecified)	x	u	x	x	x	-32%
CCC1=Nc2cc(C(=O)O)ccc2Sc2ccccc21	i	-9%	2%	1%	0%	-2%
OC(COc1ccc(F)cc1Cl)CN1CCC(Cc2ccccc2)CC1 (stereo unspecified)	u	u	-15%	x	-17%	16µM*
CC(=O)N1CCC(N(Cc2ccc(C)o2)C(=O)Nc2ccccc2F)CC1	i	0%	x	12%	x	8%
Cn1nnc2c[n+](CC(=O)c3ccc4ccccc4c3)cc(Br)c21	u	u	21µM*	u	u	-70%
SMILES	S2 tox	TGFb SMAD3 inh	HT1080 IDH1KD tx	ATXN2 expr inh	HT1080-NT tox	HepG2 tox
COc1ccc(/C=N/NC(=O)c2cccc([N+](=O)[O-])c2)c2ccccc12	u	-6%	0%	18µM*	-1%	-18%
O=C1CCC(c2ccccc2)c2ccccc21 (stereo unspecified)	i	-14%	2%	-23%	0%	-3%
Cc1cc(C(=O)CCl)c(C)n1-c1cccc(S(=O)(=O)N2CCOCC2)c1	x	u	u	-18%[11.3 µM]	23µM*	-109%
CNc1nc(Nc2ccc(C)cc2C)c2sccc2n1	i	u	u	-31%	u	4%
OCC1(Cc2cccc(Cl)c2)CCCN(Cc2ccc(F)c(F)c2)C1 (stereo unspecified)	u	-18%	26µM*	-20%	-29%	-1%
CCOC(=O)N1CCC(NC(=O)CS(=O)Cc2nc(-c3ccc(Cl)cc3)oc2C)CC1 (stereo unspecified)	i	u	u	x	18µM*	-29%
CCOC(=O)C1=C(c2ccccc2)N=c2s/c(=C\c3cccc(O)c3)c(=O)n2C1c1cccs1 (stereo unspecified)	u	u	u	u	u	14µM*
C/C=C(/C)C(=O)OC1c2c(ccc3ccc(=O)oc23)OC(C)(C)C1OC(=O)/C(C)=C\C (stereo unspecified)	u	11µM*	u	u	-19%	-29%
COC(=O)c1ccc2c(c1)C(C)(C)C(/C=C/c1ccc(OC)c(OC)c1OC)=[N+]2C	u	10µM*	12µM*	25µM*	12µM*	-94%
Cc1nn(C)c2c1c(-c1ccccc1)cc(=O)n2Cc1ccc(F)cc1	i	6%	x	0%	x	-10%
CCN(CC)CCNC(=O)c1ccc(NC(=O)c2ccc(S(=O)(=O)N3CCCCCC3)cc2)cc1	u	u	-3%	-8%	-7%	-40%
Cc1cc(C2=NNC(=NC3CC3)SC2)c(C)n1-c1ccccc1	i	u	-21%	x	-13%	-34%
CC(CCc1ccccc1)NCc1ccc(Cl)cc1Cl (stereo unspecified)	i	u	0%	-17%	3%	-39%
Cc1cccc(C(=O)NC(=S)NNC(=O)c2cccs2)c1	i	-10%	u	u	-27%	-5%
COc1ccc(F)c(CN2CCOc3ccc(CN4CCC(O)(c5cccnc5)CC4)cc3C2)c1	i	x	x	x	x	x
COc1ccc(C(CCNCc2ccc(OC(C)C)cc2)c2ccccc2OC)cc1 (stereo unspecified)	14µM*	14µM*	u	x	u	11µM*
COCCNC(=O)c1c[nH]c2ccc(S(=O)(=O)N3CCc4ccccc43)cc2c1=O	i	-25%	2.3µM*	x	2.3µM*	-57%
Cc1cccc(C(=O)NNC(=O)c2cc3cc4ccccc4nc3s2)c1	i	-11%	21µM*	-23%	u	8%
Cc1cc(=O)oc2cc(OCC(=O)N3c4ccccc4CC3C)ccc12 (stereo unspecified)	u	8%	2.6µM*	7%	2.6µM*	-16%
Oc1ccc(OCc2ccccc2)cc1	u	x	x	-5%	x	x
CC(C)CC(N)c1csc(NC(=O)Nc2ccccc2C(C)C)n1 (stereo unspecified)	u	u	u	u	u	-98%
N#C/C(=C/c1ccc(-c2ccc([N+](=O)[O-])cc2)o1)C(=O)Nc1nc(-c2cccs2)cs1	i	-2%	0%	3%	-3%	-8%
